test system: JAK1(JH2domain-pseudokinase); conditions: concentration: 1 μM, replicates: in singlicate; n = 1
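Further: KINOMEscan kinase panel screen.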

Point of comparison: `CN1CCN(CCCNc2nccc(-c3c(-c4ccc(F)cc4)nn4cc(C(F)(F)F)ccc34)n2)CC1` [GW621581], “%Inh” value 0%. Against it:
- COc1ccc(Nc2nccc(N3CCC(NC(=O)Nc4cccc(OC)c4)C3)n2)cc1 (stereo not shown) [GSK1379742] — the same, 0%
- Cc1ccc(C)c(NC(=O)NC2CCN(c3ccnc(Nc4ccc(F)cc4)n3)C2)c1 (stereo not shown) [GSK1379720] — the same, 0%
- c1ccc(-c2n[nH]cc2Nc2ccnc3ccccc23)nc1 [GW694077] — higher, 33%
- COc1cc(Nc2nccc(N3CCC(NC(=O)Nc4cccc(C(C)=O)c4)C3)n2)cc(OC)c1OC (stereo not shown) [GSK1379753] — higher, 11%
- O=C(Nc1cccc(-c2nn3ncccc3c2-c2ccnc(Nc3ccccc3)n2)c1)c1c(F)cccc1F [GSK198271] — the same, 0%
- c1ccc(-c2cnc3nccnn23)cc1 [AH20685] — the same, 0%
- Cl.c1ccc(-c2ccc3c(Nc4ccc5[nH]ncc5c4)ccnc3c2)nc1 [GW440137] — the same, 0%
- Fc1ccc(-c2ncn(C3CCNCC3)c2-c2ccnc(Oc3ccc(-c4ccccc4)cc3)n2)cc1 [SB-245391] — the same, 0%
- Clc1ccc(-c2nn3ncccc3c2-c2ccnc(Nc3ccc4c(c3)OCCO4)n2)cc1 [GW829116] — higher, 17%
- Cc1ccc(F)c(C(=O)Nc2cccc(-c3nn4ccccc4c3-c3ccnc(Nc4cccc(F)c4)n3)c2)c1F [GSK361061] — the same, 0%
- CNC(=O)c1ccccc1Nc1nc(Nc2ccc(N3CCOCC3)cc2)ncc1Cl.Cl [GSK1576028] — higher, 99.9%
- Cc1cccc(Nc2nc(N[C@H]3CCNC3)ncc2C(N)=O)c1.Cl [GSK2197149] — higher, 88%
- CCn1c(-c2nonc2N)nc2c(C#CC(C)(C)O)nc(OC[C@H](N)c3ccccc3)cc21 [GSK943949] — the same, 0%
- COc1cc(Nc2ncc3c(C)nc(-c4cc5ccccc5[nH]4)n3n2)cc(OC)c1OC [GW869516] — higher, 98.5%
- Cl.NC(=O)c1cccc(Nc2nccc(Nc3ccc(Oc4c(Cl)cccc4Cl)c(Cl)c3)n2)c1 [GW659009] — the same, 0%
- Cl.c1ccc(-c2ccc3c(Nc4ccc5[nH]ccc5c4)ccnc3c2)nc1 [GW440138] — the same, 0%
- O=C(Nc1n[nH]c2cc(-c3ccoc3)ccc12)C1CC1 [SB-738481] — higher, 29%
- COc1cccc(C2=C(Nc3ccc(Cl)c(C(=O)O)c3)C(=O)NC2=O)c1 [SB-390769] — the same, 0%
- COc1cccc(-c2ccc3c(NC(=O)C4CC4)n[nH]c3n2)c1 [SB-710903] — the same, 0%
- COc1cccc(NC(=O)NC2CCN(c3ccnc(Nc4cc(OC)c(OC)c(OC)c4)n3)C2)c1 (stereo not shown) [GSK1379763] — higher, 29%
- CN(C)S(=O)(=O)c1cc(-c2ccc3nccc(-c4cccc(S(N)(=O)=O)c4)c3c2)cnc1N [GSK1669921] — higher, 12%
- Cn1cc(-c2ccc3c(c2)CCN3C(=O)Cc2cccc(F)c2)c2c(N)ncnc21 [GSK2603358] — the same, 0%
- COc1ccc(CNC(=O)NC2CCN(c3ccnc(Nc4ccc(F)cc4)n3)CC2)cc1 [GSK1379788] — the same, 0%
- O=C(Nc1cccc(-c2nn3ccccc3c2-c2ccnc(Nc3cccc(F)c3)n2)c1)c1c(F)ccc(F)c1Cl [GSK357952] — the same, 0%
- Cl.Cl.NCC(NCc1ccc(-c2ccnc3[nH]ccc23)s1)c1ccccc1 (stereo not shown) [GSK1321565] — the same, 0%
- CCc1ccc(-c2ccc3c(c2)-c2c(cnn2C)S(=O)(=O)N3C)cc1 — higher, 5%
- O=C(O)C(F)(F)F.O=C(O)C(F)(F)F.O=c1[nH]ccc2nc(N[C@@H]3CCCNC3)nc(Nc3ccc(S(=O)(=O)N4CCOCC4)cc3)c12 [GSK2177277] — higher, 82%
- Cc1occc1-c1ncc(OC[C@@H](N)Cc2c[nH]c3ccccc23)cc1-c1ccc2[nH]nc(C)c2c1.O=C(O)C(F)(F)F [GSK682037] — the same, 0%
- COCCOCCOc1cc2ncc3c4ccc(C#N)cc4[nH]c3c2cc1OC — higher, 68%
- CN(C)Cc1ccc(-c2ccc3c(Nc4ccc(Oc5ccccn5)cc4)ccnc3c2)o1 [GW567148] — the same, 0%
- Cc1ccc(C(=O)N2CC[C@@H](O)C2)cc1-n1c(C)cc(OCc2ccc(F)cc2F)c(Br)c1=O — higher, 48%
- Cn1cc(-c2[nH]c3cc(NC(=O)[C@H](N)C4CCCCC4)cc4c3c2C=NNC4=O)cn1 — higher, 100%
- COc1cc(Nc2nccc(-c3c(-c4cccc(NC(=O)c5c(F)cccc5F)c4)nn4ncccc34)n2)cc(OC)c1OC [GSK327238] — the same, 0%
- CC(=O)Nc1nc2cnc(Nc3cc(NC(=O)c4cccc(C5(C#N)CC5)c4Cl)ccc3C)nc2s1 — higher, 9%
- Cc1ccc(C(=O)Nc2ccc(Nc3ccnc4cc(-c5nccs5)ccc34)cc2O)cc1.Cl [GW494702] — the same, 0%
- Nc1ncc(-c2cccnc2)c2scc(-c3ccc4c(c3)CCN4C(=O)Cc3ccccc3)c12 [GSK683281] — higher, 1%
